Laboratory results as given in PubChem BioAssay (NCATS).
Results filed as inconclusive are left out. Calls of active or inactive are those of the source. Calls come from the whole dose curve; as a rule, active = well fitted curve in the direction sought with a large enough effect; inconclusive = small, poorly fitted or top-dose-only effect, or another doubt; inactive = no such curve, though single readings can be large; an effect the other way counts as inactive or inconclusive.

Tests used:
[1] = qHTS of pediatric cancer cell lines to identify multiple opportunities for drug repurposing: Primary screen for NB-EBc1 cells (AID 1347095)
Summary of the method: (§1)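 Cells seeded at 500-1,000 cells/well in growth media, rested 5 hours at 37 degrees C, 5% CO2, then dosed; MIPE compounds at 11-point (from 0.78 nM) and NPC at 8-point (from 0.59 nM) final concentrations. Viability by CellTiter-Glo luminescence after 48 hours.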

[2] = qHTS of pediatric cancer cell lines to identify multiple opportunities for drug repurposing: Primary screen for U-2 OS cells (AID 1347096); note: nearly all actives have a fitted effect of over 50% in size
Summary of the method: (§2)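 Cells (500-1,000/well) in growth media were settled 5 h at 37 degrees C, then given compounds for 48 h. Viability was read as CellTiter-Glo luminescence. Primary runs used MIPE at 11 points (0.78 nM-46 µM) and NPC at 8 points (0.59 nM-46 µM); follow-ups used 11 points.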

[3] = qHTS of pediatric cancer cell lines to identify multiple opportunities for drug repurposing: Primary screen for Saos-2 cells (AID 1347097); note: nearly all actives have a fitted effect of over 40% in size
Summary of the method: as §1

[4] = qHTS of pediatric cancer cell lines to identify multiple opportunities for drug repurposing: Primary screen for SK-N-SH cells (AID 1347098);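 note: DMSO served as neutral control and bortezomib at 2.3 µM as positive control; nearly all actives have a fitted effect of over 65% in size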
Summary of the method: (§3)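 Cells (500-1,000/well) rested 5 h, then received compounds for 48 h; metabolically active cells were measured by CellTiter-Glo luminescence. Final concentrations spanned up to 46 µM (MIPE, 11-point) or 0.59 nM-46 µM (NPC, 8-point) in primary screens, 11-point in follow-ups.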

[5] = qHTS of pediatric cancer cell lines to identify multiple opportunities for drug repurposing: Primary screen for NB1643 cells (AID 1347099); note: nearly all actives have a fitted effect of over 50% in size
Summary of the method: as §1

[6] = qHTS of pediatric cancer cell lines to identify multiple opportunities for drug repurposing: Primary screen for LAN-5 cells (AID 1347100)
Summary of the method: as §2

[7] = qHTS of pediatric cancer cell lines to identify multiple opportunities for drug repurposing: Primary screen for BT-12 cells (AID 1347101); note: nearly all actives have a fitted effect of over 25% in size
Summary of the method: as §3

[8] = qHTS of pediatric cancer cell lines to identify multiple opportunities for drug repurposing: Primary screen for Rh18 cells (AID 1347102); note: nearly all actives have a fitted effect of over 65% in size
Summary of the method: as §2

[9] = qHTS of pediatric cancer cell lines to identify multiple opportunities for drug repurposing: Primary screen for OHS-50 cells (AID 1347103); note: nearly all actives have a fitted effect of over 40% in size
Summary of the method: as §3

[10] = qHTS of pediatric cancer cell lines to identify multiple opportunities for drug repurposing: Primary screen for RD cells (AID 1347104); note: nearly all actives have a fitted effect of over 55% in size
Summary of the method: as §1

[11] = qHTS of pediatric cancer cell lines to identify multiple opportunities for drug repurposing: Primary screen for MG 63 (6-TG R) cells (AID 1347105); note: nearly all actives have a fitted effect of over 50% in size
Summary of the method: as §1

[12] = qHTS of pediatric cancer cell lines to identify multiple opportunities for drug repurposing: Primary screen for control Hh wild type fibroblast cells (AID 1347106);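 note: series mostly up to about 46 µM; a drop in luminescence marks cytotoxicity and a rise apparent proliferation; nearly all actives have a fitted effect of over 55% in size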
Summary of the method: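 Viability after 48 h compound treatment at 37C, 500-1,000 cells/well, read as ATP luminescence with CellTiter-Glo. Primary screens used 11-point (MIPE, 0.78 nM-46 µM) or 8-point (NPC, 0.59 nM-46 µM) final concentrations; follow-up screens used 11-point dilutions.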

[13] = qHTS of pediatric cancer cell lines to identify multiple opportunities for drug repurposing: Primary screen for Rh30 cells (AID 1347107); note: series mostly up to about 46 µM; nearly all actives have a fitted effect of over 75% in size
Summary of the method: as §2

[14] = qHTS of pediatric cancer cell lines to identify multiple opportunities for drug repurposing: Primary screen for Rh41 cells (AID 1347108);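 note: series mostly up to about 46 µM; luminescence drop marks cytotoxic hits; nearly all actives have a fitted effect of over 70% in size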
Summary of the method: as §1

Measured: Potency

Cc1ccc(-c2ccccc2C#N)cc1
inactive: all assays above

O=C(CCCl)NCc1ccccc1
inactive: all assays above

CCCCCCCC(=O)[O-].CCCCCCCC(=O)[O-].[Zn+2]
inactive: all assays above

CCCCOCCOC(=O)c1cccnc1
inactive: all assays above

Cc1nc([N+](=O)[O-])cn1-c1ccc([N+](=O)[O-])cc1
inactive: all assays above

C1=CC2C3C=CC(C3)C2C1 (stereo not given)
inactive: all assays above

CO[C@]1(NC(=O)CSC(F)F)C(=O)N2C(C(=O)O)=C(CSc3nnnn3CCO)CO[C@H]21
inactive: all assays above

CC1(C)O[C@@H]2C[C@H]3[C@@H]4C[C@H](F)C5=CC(=O)C=C[C@]5(C)[C@@]4(F)[C@@H](O)C[C@]3(C)[C@]2(C(=O)CO)O1
inactive: all assays above

Cc1cccc(C)c1NC(=O)c1ccc(N)cc1
inactive: all assays above

Cc1ncc([N+](=O)[O-])n1C
inactive: all assays above

O=C(O)Cn1cnnn1
not listed: [14]
inactive: all other assays above

CC1(C)S[C@@H]2[C@H](NC(=O)C(c3ccccc3)S(=O)(=O)O)C(=O)N2[C@H]1C(=O)O (stereo not given in full)
inactive: all assays above

CCOC(=O)C(O)c1ccccc1 (stereo not given)
inactive: all assays above

CCCc1c2oc(C(=O)O)cc(=O)c2cc2c(=O)cc(C(=O)O)n(CC)c12
inactive: all assays above

CC(C)(C)NCC(O)COc1ccccc1OCC1CCCO1 (stereo not given)
inactive: all assays above

COC(=O)/C=C(/C)N
inactive: all assays above

CC(C)C[C@H](NC(=O)CNC(=O)[C@H](Cc1ccc(O)cc1)NC(=O)[C@H](CO)NC(=O)[C@H](Cc1c[nH]c2ccccc12)NC(=O)[C@H](Cc1cnc[nH]1)NC(=O)[C@@H]1CCC(=O)N1)C(=O)N[C@@H](CCCN=C(N)N)C(=O)N1CCC[C@H]1C(=O)NCC(N)=O (stereo in doubt)
inactive: all assays above

O=C(O)c1[nH]n(-c2ccc(S(=O)(=O)O)cc2)c(=O)c1N=Nc1ccc(S(=O)(=O)O)cc1
not listed: [14]
inactive: all other assays above
